Data on four molecules can be found in PubChem BioAssay.

For orientation: inhibition means the change of the read-out against control, counted positive when it falls.

Several values for one entry are separate records, joined by “and”; a condition that tells them apart may be missing. Equal values may be shown once. Activity calls are given as the source filed them. Unless noted, how the calls were made is not given here.

Test [1] is described as follows: signal quenchers or enhancers, Cy5 substrate/SSB – biochemical, NIH Clinical Collection, E. coli SSB, artefact control for HCV NS3 helicase inhibitor project (AID 743268). Particulars: Cy5-oligo bound E. coli SSB, fluorescence interference.
For test [2], the system named is Hepatitis C virus NS3 helicase. Briefly: blockers of NS3h binding to DNA – biochemical, fluorescence polarization, NIH Clinical Collection, primary screen (AID 743270). The conditions noted are these: NS3 helicase binding to Cy5-dT15 DNA, stronger effect = higher value, concentration not given here.
Test [3] deals with Single-stranded DNA-binding protein (Escherichia coli (strain K12)) (UniProt P0AGE0). Put plainly: SSB-ssDNA binding inhibitors – biochemical, fluorescence polarization, NIH Clinical Collection, counter-screen for HCV NS3 helicase inhibitor project (AID 743271; in the data active means inhibition above about 28%). The conditions noted are these: E. coli SSB-DNA binding, stronger effect = higher value, concentration not given here. Background: Fluorescence polarisation rises when a labelled molecule tumbles more slowly, as on binding a larger partner.

The nature of test [4]: compounds distorting NS3 helicase fluorescence signal – biochemical, NIH Clinical Collection, artefact control for HCV NS3 helicase inhibitor project (AID 743272).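 Further: HCV NS3 helicase with a Cy5 labelled single stranded DNA probe.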 Particulars: fluorescence interference counterscreen, HCV NS3 helicase assay; stronger effect = lower value.
Test [5] can be described thus: Wnt pathway potentiators raising nuclear beta-catenin – imaging, WNT3A-conditioned medium, mouse C2C12, NPC library, primary screen (AID 1117326; in the data active means nuclear beta-catenin stimulation mostly above about 4.2%, no sharp cut-off; inactive means mostly below about 10%). Particulars: stronger effect = higher value.
The nature of test [6]: stimulators of insulin release from INS-1E, primary screen, cell-based, 5 mM glucose, NPC library (AID 1117329;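 active means compound raises insulin release from rat beta cells at 5 mM glucose, no numeric limit stated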). Particulars: rat INS-1E insulin secretion, at 10 µM, stronger effect = higher value.
Test [7] is described as follows: growth inhibition of GSK3B-pretreated HCT116 cells – cell-based, CellTiter-Glo, 0.2 to 20 µM (AID 1117336;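 active means compounds lowering colon cancer cell viability after pretreatment blocking the GSK3B kinase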). Particulars: HCT116 viability after GSK3B inhibitor, at 20 µM, stronger effect = higher value. On the technique in general: ATP-based viability assays read luminescence as a measure of living cells.
Test [8] is described as follows: inhibition of endothelial tube formation, primary screen, imaging, VEGF stimulated, CD31 staining, tube area, NPC library (AID 1117340;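 active means compound that reduces growth-factor-driven endothelial tube area in a mixed cell culture, no cutoff stated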). The conditions noted are these: VEGF-stimulated ADSC/ECFC co-culture, at 10 µM, stronger effect = higher value.
Test [9] is described as follows: GLP1 release stimulators, primary, NCI-H716, NPC library (AID 1117341;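 active means compound raises GLP1 secretion from the human gut endocrine cells, with no numeric limit stated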). Particulars: NCI-H716 cells, at 10 µM, stronger effect = higher value.
The nature of test [10]: HCT116 colon cancer cell growth inhibition, primary screen, CellTiter-Glo luminescence, NPC library (AID 1117342;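 active means compounds that lower survival of HCT116 colon cancer cells in the luminescence readout, no numeric limit stated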). Particulars: at 20 µM (top of the series).
Test [11] can be described thus: reduced SW480 viability measured with CellTiter-Glo, NPC library, primary (AID 1117343;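 active means compounds that lower viability of the colon cancer cells in the luminescence readout, with no numeric limit stated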). The conditions noted are these: CellTiter-Glo luminescence; at 20 µM (top of the series).
Test [12] in a line: NPC library primary testing for decreased DLD-1 cell viability via CellTiter-Glo (AID 1117346;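 active means compounds that lower survival of DLD-1 colon cancer cells in the luminescence readout, no cutoff given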). The conditions noted are these: DLD-1 viability, CellTiter-Glo luminescence; at 20 µM (top of the series).
Test [13] deals with 6-phosphogluconate dehydrogenase, decarboxylating (Homo sapiens) (UniProt P52209). Put plainly: inhibition of human phosphogluconate dehydrogenase – biochemical, recombinant enzyme, NADPH absorbance, primary screen (AID 1159550;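 active means at least 20% inhibition of 6-phosphogluconate dehydrogenase activity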). Particulars: recombinant 6PGD, NADPH absorbance 341 nm; at 10 µM; stronger effect = higher value.
Test [14] is described as follows: EMT-state selective cytotoxicity in co-culture – imaging, PC-3E GFP, TEM4-18 mCherry, primary screen (AID 1345086;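 active means compounds killing one labelled cell type while sparing the other, by normalised counts and ratio limits, not self-fluorescent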;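 on all read-outs here: cells exposed to compound for 72 h before imaging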;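 on red/green cell ratio (normalised): normalised mesenchymal count divided by normalised epithelial count so high means epithelial killing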). The conditions noted are these: PC-3E GFP / TEM4-18 mCherry co-culture, imaging cell counts, at 1 µM; for red/green cell ratio (normalised): actives lie on both sides, counts scaled to control wells, 1 = unselective.
The nature of test [15]: MELAS cybrid and Rieske KO viability enhancers – cell-based, MELAS cybrids, Rieske KO mouse fibroblasts, CellTiter-Glo, primary screen (AID 1508586;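 active means mean z-score across replicates of 1.96 or higher in either the MELAS or the Rieske mutant cell line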;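 further: z relative to plate mean and SD of compound and empty wells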). Particulars: low glucose.
Test [16] addresses NAD(+) hydrolase SARM1 (Homo sapiens) (UniProt Q6SZW1). Briefly: blocking NAD cleavage by SARM1 SAM-TIR – cell lysate, NAD-Glo luminescence (AID 1508614;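 active means compound whose remaining NAD level is above about 45 nM, limit read from the data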). The conditions noted are these: SAM-TIR HEK293T lysate NADase, at 1 µM, stronger effect = higher value.
In test [17] the target is Mitogen-activated protein kinase 7 (Homo sapiens) (UniProt Q13164). Briefly: Gal4-ERK5 driven luciferase induction – cell-based, HTS, primary screen (AID 1508626;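 active means luciferase signal above three times the same-plate solvent-only control wells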;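 further: luciferase driven by Gal4-ERK5 fusion binding five Gal4 sites before minimal TATA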). The conditions noted are these: HeLa Gal4-ERK5 transactivation, 18 h, at 5 µM, stronger effect = higher value.
A further test concerns F380Y. Put plainly: BK channel mutant inhibitors and activators – cell-based, U2OS BacMam, thallium flux, beta subunits, selectivity assay, profiling panel (AID 1259406;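 active means thallium flux through the channel raised or lowered by more than 3 SD from vehicle-only wells, actives on both sides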;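 further: initial slope of Thallos dye fluorescence rise after thallium is added; log ratio against the mean of 0.3% DMSO vehicle wells on the same plate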). The conditions noted are these: U2OS BacMam BK variants, at 30 µM.
Test [18] in a line: viability loss with induced miR-34 in A549 – imaging, A549 dox-inducible miR-34, nuclei and caspase counts, primary screen (AID 1347080). The conditions noted are these: A549 miR-34 inducible, Hoechst nuclei count, 48 h; measured here: total cells without miR-34 induction.
[19] abbreviates: measured here: epithelial PC-3E GFP cell survival.
Setting [20] is: measured here: mesenchymal TEM4-18 mCherry cell survival.
The mark [21] stands for this setting: MELAS cybrid survival, CellTiter-Glo 48 h, stronger effect = higher value.
Where [22] appears, read: Rieske KO mouse fibroblast survival, CellTiter-Glo 72 h.

6-phosphogluconate dehydrogenase, decarboxylating (Homo sapiens), sequence (P52209 whole entry, looked up): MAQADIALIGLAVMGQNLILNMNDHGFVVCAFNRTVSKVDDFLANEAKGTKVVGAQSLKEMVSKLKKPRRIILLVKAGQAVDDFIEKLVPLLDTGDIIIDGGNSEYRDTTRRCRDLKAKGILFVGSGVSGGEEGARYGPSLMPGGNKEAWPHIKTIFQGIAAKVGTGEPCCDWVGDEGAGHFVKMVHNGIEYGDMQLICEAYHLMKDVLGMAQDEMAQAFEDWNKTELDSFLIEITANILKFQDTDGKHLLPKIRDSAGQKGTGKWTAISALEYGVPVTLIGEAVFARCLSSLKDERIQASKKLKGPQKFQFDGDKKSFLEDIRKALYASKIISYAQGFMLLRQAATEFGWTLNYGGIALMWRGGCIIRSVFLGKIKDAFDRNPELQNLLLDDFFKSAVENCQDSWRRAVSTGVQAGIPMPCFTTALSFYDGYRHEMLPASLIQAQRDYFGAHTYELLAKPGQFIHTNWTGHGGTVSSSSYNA
NAD(+) hydrolase SARM1 (Homo sapiens), sequence (Q6SZW1 whole entry, looked up, the tested form may be a part): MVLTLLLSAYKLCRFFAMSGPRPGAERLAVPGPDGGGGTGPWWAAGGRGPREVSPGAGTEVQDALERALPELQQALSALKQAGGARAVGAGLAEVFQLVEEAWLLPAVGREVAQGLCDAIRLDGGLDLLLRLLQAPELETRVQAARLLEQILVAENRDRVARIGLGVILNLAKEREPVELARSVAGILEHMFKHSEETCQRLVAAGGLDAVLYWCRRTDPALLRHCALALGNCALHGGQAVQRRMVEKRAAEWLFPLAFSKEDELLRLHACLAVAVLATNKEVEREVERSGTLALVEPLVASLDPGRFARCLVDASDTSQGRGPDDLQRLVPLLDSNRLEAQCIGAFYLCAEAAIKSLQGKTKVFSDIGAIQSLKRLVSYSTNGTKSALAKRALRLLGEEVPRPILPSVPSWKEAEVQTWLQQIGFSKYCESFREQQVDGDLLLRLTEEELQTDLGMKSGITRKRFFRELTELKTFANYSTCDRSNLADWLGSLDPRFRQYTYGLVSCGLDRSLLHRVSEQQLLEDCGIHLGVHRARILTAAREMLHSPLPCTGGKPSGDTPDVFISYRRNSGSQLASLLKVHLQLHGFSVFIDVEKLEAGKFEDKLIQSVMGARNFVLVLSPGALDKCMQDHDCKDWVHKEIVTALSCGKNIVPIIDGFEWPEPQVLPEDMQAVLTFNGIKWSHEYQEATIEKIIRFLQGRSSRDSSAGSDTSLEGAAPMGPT
Mitogen-activated protein kinase 7 (Homo sapiens), sequence (Q13164 whole entry, looked up, the tested form may be a part): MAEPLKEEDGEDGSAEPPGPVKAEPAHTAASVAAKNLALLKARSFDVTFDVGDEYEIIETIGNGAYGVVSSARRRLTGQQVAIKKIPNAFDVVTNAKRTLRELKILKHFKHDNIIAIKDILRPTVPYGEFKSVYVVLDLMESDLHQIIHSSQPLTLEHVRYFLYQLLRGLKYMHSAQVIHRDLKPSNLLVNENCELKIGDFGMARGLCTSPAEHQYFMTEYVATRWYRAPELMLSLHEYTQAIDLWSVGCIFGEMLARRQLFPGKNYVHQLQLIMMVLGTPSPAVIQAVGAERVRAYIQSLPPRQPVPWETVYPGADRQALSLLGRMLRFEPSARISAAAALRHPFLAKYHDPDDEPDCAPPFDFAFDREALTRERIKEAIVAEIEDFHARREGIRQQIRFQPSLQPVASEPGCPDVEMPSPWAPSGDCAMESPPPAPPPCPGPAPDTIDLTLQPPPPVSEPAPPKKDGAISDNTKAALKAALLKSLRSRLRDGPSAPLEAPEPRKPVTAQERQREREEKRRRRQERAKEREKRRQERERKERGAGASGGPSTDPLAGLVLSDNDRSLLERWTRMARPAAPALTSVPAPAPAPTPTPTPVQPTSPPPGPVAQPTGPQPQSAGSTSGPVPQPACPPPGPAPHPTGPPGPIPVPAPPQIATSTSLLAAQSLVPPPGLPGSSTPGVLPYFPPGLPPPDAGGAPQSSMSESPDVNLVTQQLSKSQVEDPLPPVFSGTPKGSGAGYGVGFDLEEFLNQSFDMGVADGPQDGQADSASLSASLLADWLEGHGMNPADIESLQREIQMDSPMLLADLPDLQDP

Consider `CC[N+](C)(C)c1cccc(O)c1`, for which the fluorescence ratio in test [1] was 1.03 (inactive); in test [4], 0.96 (inactive). The inhibition in test [2] is -1.36% (inactive); in test [3] it was 0.29% (inactive); in test [13], -4.48% (inactive). The nuclear beta-catenin stimulation in test [5] (at 10 µM) is -1.7% (inactive); in [5] (stimulation, at 2 µM) it was 0.9%. Moreover, the insulin secretion stimulation in test [6] was 0% (inactive). The viability decrease in [7] is -29% (inactive). For the same molecule, in test [8], the tube area decrease was -7.4% (inactive). In [9], the GLP1 secretion stimulation was 0.7% (inactive). Besides, the inhibition of viability in test [10] was -0.1% (inactive). The viability decrease (inhibition) in test [11] was -11.1% (inactive); in test [12], -13.2% (inactive). Moreover, the red/green cell ratio (normalised) in test [14] was 1.2 (inactive). Also, the normalised cell number came to 0.65 in [14] (setting [19]) and 0.78 in test [14] (setting [20]). In addition, the z-score in [15] (setting [21]) is -0.344 (inactive); in [15] (setting [22]), 0.198. The remaining NAD in test [16] is 10 nM (inactive). Also, the luciferase signal in test [17] was 68 AU (inactive). Besides, the log fold change Tl+ flux with F380Y is 0.0242 (inactive).

For the molecule `C=C(CC)C(=O)c1ccc(OCC(=O)O)c(Cl)c1Cl`, the fluorescence ratio is 2.96 (active) in test [1] and 0.9 (inactive) in test [4]. Also, the inhibition was -4.09% (inactive) in [2], 2.57% (inactive) in [3] and 9.98% (inactive) in test [13]. For the same molecule, the nuclear beta-catenin stimulation in test [5] (at 10 µM) is 3% (inactive); in [5] (stimulation, at 2 µM), 1.4%. For the same molecule, the insulin secretion stimulation in test [6] is -2.5% (inactive). In test [7], the viability decrease was 24.9% (inactive). Besides, the tube area decrease in [8] is 52.6% (active). Further, the GLP1 secretion stimulation in [9] was 3.1% (inactive). For the same molecule, the inhibition of viability in [10] is -25.8% (inactive). Moreover, the values for the viability decrease (inhibition) in test [11] and in [12] were 122% (active) and 14.8% (inactive), respectively. Also, the red/green cell ratio (normalised) in test [14] is 0.98 (inactive). Moreover, the figures for the normalised cell number in test [14] (setting [19]) and in test [14] (setting [20]) were 0.92 and 0.9, respectively. Moreover, the cell count in [18] is 10500 and 9830 and 12200. For the same molecule, the z-score in test [15] (setting [21]) was 0.232 (inactive) and -0.08 (inactive); in test [15] (setting [22]), -0.298 and 0.189. Moreover, the remaining NAD in [16] was 10 nM (inactive). Moreover, in test [17], the luciferase signal is 64 AU (inactive). Further, in the test on F380Y, the log fold change Tl+ flux was -0.0103 (inactive).

Consider `CC(C)[N+](C)(CCOC(=O)C1c2ccccc2Oc2ccccc21)C(C)C`, for which the fluorescence ratio in [1] was 1.03 (inactive); in test [4] it was 0.96 (inactive). Besides, the inhibition is -1.36% (inactive) in test [2], 0.29% (inactive) in test [3] and 6.27% (inactive) in test [13]. Also, the nuclear beta-catenin stimulation in test [5] (at 10 µM) was 1.3% (inactive); in [5] (stimulation, at 2 µM), 3.3%. For the same molecule, the insulin secretion stimulation in [6] is 0.2% (inactive). For the same molecule, the viability decrease in test [7] is -14.9% (inactive). The tube area decrease in test [8] was 9.2% (inactive). In addition, the GLP1 secretion stimulation in [9] is 0.4% (inactive). For the same molecule, in test [10], the inhibition of viability was 6.7% (inactive). Also, the viability decrease (inhibition) in test [11] was -1.5% (inactive); in test [12], -16.9% (inactive). In addition, the red/green cell ratio (normalised) in [14] is 1.27 (inactive). Also, the normalised cell number in test [14] (setting [19]) came out at 1.02; in [14] (setting [20]), 1.3. For the same molecule, the figures for the z-score in [15] (setting [21]) and in test [15] (setting [22]) were 0.349 (inactive) and 0.213, respectively. For the same molecule, the remaining NAD in test [16] was 10 nM (inactive). The luciferase signal in test [17] was 48 AU (inactive). Moreover, the log fold change Tl+ flux in the test with F380Y was 0.0202 (inactive).

On to `Cc1ccc(Cl)c(Nc2ccccc2C(=O)O)c1Cl`, for which the fluorescence ratio in test [1] is 0.6 (active); in test [4], 1 (inactive). In addition, the inhibition in test [2] is 0.45% (inactive); in test [3] it was -0.48% (inactive); in test [13] it was 7.02% (inactive). The nuclear beta-catenin stimulation in test [5] (at 10 µM) was 0.5% (inactive); in test [5] (stimulation, at 2 µM), 1.2%. Also, the insulin secretion stimulation in [6] was -1.1% (inactive). Further, the viability decrease in [7] is 8.4% (inactive). For the same molecule, in test [8], the tube area decrease is 22.9% (inactive). Besides, the GLP1 secretion stimulation in test [9] was 5% (inactive). In test [10], the inhibition of viability is 35.8% (inactive). In addition, the viability decrease (inhibition) in test [11] was 58.5% (active); in test [12] it was 78.5% (active). Moreover, in test [14], the red/green cell ratio (normalised) is 0.98 (inactive). The normalised cell number worked out at 0.92 in test [14] (setting [19]) and 0.9 in test [14] (setting [20]). Also, the z-score was -0.277 (inactive) and 0.657 (inactive) in test [15] (setting [21]); -0.131 and 0.573 in [15] (setting [22]). The remaining NAD in [16] was 10 nM (inactive). Besides, the luciferase signal in test [17] was 48 AU (inactive). In addition, in the test with F380Y, the log fold change Tl+ flux is 0.212 (active).
